# From PubChem BioAssay (NCI)
# Compounds without any hit were thinned out: in the full panel of roughly 83,000, 20% have a hit.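 Single-dose data. Exposure time 48 hours. Values below 10 considered active.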 Active and inactive are the calls of the source.
# Tested on: SR leukemia
# Test: NCI-60 one-dose screen, 48 h (100 = growth as untreated, 0 = no growth, -100 = all killed)
# Details: 10 µM
# Procedure: Growth inhibition of the SR human tumor cell line is measured as a screen for anti-cancer activity. Cells are grown in 96 well plates and exposed to the test compound for 48 hours. Compounds are tested at a single concentration, which is 10^-5 M for most compounds. The reported endpoint is percent growth (GI% or GIPRCNT), where numbers from 0 - 100% represent growth inhibition, and numbers from -100% - 0 represent cell death. For example, a value of 40 represents 60% growth inhibition. A value of 0 means no net growth occurred over the course of the experiment. A value of -40 indicates 40% of cells at the beginning of the experiment died by the end of the experiment. A value of -100 means all cells are dead at the end of the experiment.
# NCI-60 Human Tumor Cell Lines Screen was performed using the standard one-dose NCI protocol, which is described in more detail at https://dtp.cancer.gov/discovery_development/nci-60/default.htm.
# Compounds with GIPRCNT values below 10 were considered active. Activity score was based on GIPRCNT using the following formula: […]
# Score is 0 for GIPRCNT values of 100 or above, 50 for GIPRCNT values of 0, and 100 for GIPRCNT values of -100.
row,Compound,growth
1,Nc1nc(N)c(-c2ccc(Cl)c(Cl)c2)c(/C=C/c2ccc(S(=O)(=O)F)cc2)n1,76.3% (inactive)
2,COc1cc2c(cc1OC)CN(C)C(C)C2 (stereo not given),101% (inactive)
3,O=CN1N=C(c2ccccc2)CC1c1sc(N(CCCl)CCCl)nc1Cl (stereo not given),91.2% (inactive)
4,ClCCN(CCCl)c1ccc(C=NCCc2c[nH]c3ccccc23)cc1,31.9% (inactive)
5,O=C(NCc1ccc([N+](=O)[O-])cc1)Nc1ccc(S(=O)(=O)F)cc1,79.1% (inactive)
6,O=C(O)C1(Br)CC12c1ccccc1-c1ccccc12 (stereo not given),88.9% (inactive)
7,Cc1ccc(C(=O)C2CN(C)CCC2(O)c2ccc(C)cc2)cc1 (stereo not given),101% (inactive)
8,COc1ccc(/C=C(/C(=O)N2CCCC2)c2cc(OC)c(OC)c(OC)c2)cc1N,19.5% (inactive)
9,CO[C@@H]([CH2][Hg][S]C#N)[C@@H]([CH2][Hg][S]C#N)OC,66.5% (inactive)
10,CC12CCC(=O)C=C1C(O)CC1C2CCC2(C)C(O)CCC12 (stereo not given),106% (inactive)
11,COc1ccc(OC)c(/C=C(/C)[N+](=O)[O-])c1,-7.63% (active)
12,CCN(CC)CCOc1c(C(C)C)cccc1C(C)C,-1.29% (active)
13,O=C1c2ccccc2C(=O)N1[N+](=O)[O-],95.4% (inactive)
14,CC(=O)Nc1ccc(C=C2C(=O)NC(=O)NC2=O)cc1,95.7% (inactive)
15,FC(F)=C(F)c1ccccc1,80.4% (inactive)
16,CNC(=O)Oc1ccccc1,99% (inactive)
17,CCN(CC)c1ccc(C=C2C(=O)NC(=S)NC2=O)cc1,-50.8% (active)
18,O=C(CCCN1CCC2(CC1)C(=O)NCN2c1ccc(F)cc1)c1ccc(F)cc1,99.2% (inactive)
19,O=S(=O)(O)c1ccc(-c2ccc([As](=O)(O)O)cc2)cc1,101% (inactive)
20,ClCCN(CCCl)c1nc(Cl)c(C2CC(c3ccc(Cl)cc3)=NN2c2cc(Cl)cc(Cl)c2)s1 (stereo not given),93.1% (inactive)

row,Compound,growth
1,[Br][Pb]([c]1ccccc1)([c]1ccccc1)[c]1ccccc1,-37.8% (active)
2,O=S(=O)(Cl)c1ccccc1 (tested in a mixture with another compound),104% (inactive)
3,COc1cc(C2(C#N)CCN(C)CC2)cc(OC)c1OC,91.2% (inactive)
4,NC(Cc1ccc2c(c1)OCO2)c1ccc2c(c1)OCO2 (stereo not given),83.9% (inactive)
5,O=C(O)c1cccc(CCl)c1,89.5% (inactive)
6,CC(C)(O)/C=C/C(=O)[C@](C)(O)[C@H]1[C@H](O)C[C@@]2(C)[C@@H]3CC=C4[C@@H](C=C(O)C(=O)C4(C)C)[C@]3(C)C(=O)C[C@]12C,-7.28% (active)
7,O=C1C=CC(=O)C2C1C1(Cl)C(Cl)=C(Cl)C2(Cl)C1(Cl)Cl (stereo not given),36.5% (inactive)
8,O=C1NC(=S)NC(=O)C1=Cc1ccccc1,121% (inactive)
9,O=C(c1cccs1)C1NO[N+]([O-])=C1c1cccs1 (stereo not given),22.4% (inactive)
10,CC(C)Nc1ccc(Nc2ccccc2)cc1,51.2% (inactive)
11,C/C1=C/C(=O)O[C@@H]2C[C@@H](CC[C@H](C)/C=C\C=C\CC1)O[C@@](OCCc1ccccc1)([C@@H]1CSC(=O)N1)C2,41.3% (inactive)
12,Cc1cc(NC(=O)/C=C/c2ccc([N+](=O)[O-])cc2)ccc1S(=O)(=O)F,81.3% (inactive)
13,O=C1NC(=O)C(Cc2ccccc2)(Cc2ccccc2)C(=O)N1,99.6% (inactive)
14,[Cl][Hg][n]1cnc2c(Cl)c(Cl)c(Cl)cc21,80.1% (inactive)
15,O=c1cc[nH]c(=O)o1,94.7% (inactive)
16,NCCc1cc(O)c(O)cc1O,98% (inactive)
17,CC12CCC(=O)C=C1CCC1C2CCC2(C)C(C(=O)COC(=O)Cc3ccc(N(CCCl)CCCl)cc3)CCC12 (stereo not given),-2.48% (active)
18,CCOc1cc(C=C(C#N)C#N)cc(Br)c1O,93.4% (inactive)
19,NC(=O)SCC(=O)Nc1ccc([As](=O)(O)O)cc1,100% (inactive)
20,CC(/C=N/N=C(N)N)=N\N=C(N)N,70.1% (inactive)
